The values below come from PubChem BioAssay (NCI).

Compounds without any hit were thinned out: in the full panel of roughly 83,000, 20% have a hit.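 Results are percent growth after 48 hours of single-concentration exposure. 100 means growth as in untreated cells, lower positive values show inhibition; negative values down to -100 show cell death.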 Values without a mark were called inactive. Calls of active or inactive are those of the source. Rule for the calls: active = growth percent below 10; inactive = the rest.

The test relates to KM12 colon. Description: NCI-60 one-dose screen, 48 h (100 = growth as untreated, 0 = no growth, -100 = all killed). The following applies: 10 µM unless noted.
Take `COc1cc(CN(c2ccc(C)cc2)C2OC(=O)c3ccccc32)cc(OC)c1OC` (centres undefined): the growth is 17.1%.
For the compound `COc1cc2c(c(OC)c1O)C(=O)C(OC)C(c1ccc(O)c(O)c1)O2` (centres undefined), the growth is 8.81% (active).
The same measure for `ClCc1c(Cl)c(Cl)c(Cl)c(CCl)c1Cl`: 24.8%; for `Brc1ccsc1Br`: 111%.
Regarding `CCCCSc1ncnc2c1ncn2C1CCCCO1` (centres undefined), the growth is 108%.
As to `Clc1ccc(-c2cnc3c(-c4ccnc(N5CCNCC5)c4)cnn3c2)cc1`, the growth is -3.73% (active).
As to `O=C1Nc2ccccc2/C1=C\c1nc(C2CCN(S(=O)(=O)c3ccc(F)cc3)CC2)n2ccccc12`, the growth was 65.8%.
As to `COc1cc(/C=C/c2cc(/C=C/c3ccc(O)c(OC)c3)n(C(=O)Nc3ccc(F)c(Cl)c3)n2)ccc1O`, the growth is 0.0776% (active).
`O=C(Nc1cccc(-n2ccc3c(NC(=O)c4ccccc4)nccc32)c1)c1ccc(N2CCOCC2)c(C(F)(F)F)c1`: the growth is 7.93% (active).
The same measure for `CCOC(=O)c1cc(N)nc2ccccc12`: 98.4%.
With `CCOC(=O)Cc1cc(Br)c(OCc2ccccc2)c(Br)c1`, the growth is 107%.
As for `CCOC(=O)C1C(=O)C=C(c2ccccc2)CC1c1sc(N(C)Cc2ccccc2)nc1Cl` (centres undefined), the growth was 90.9%.
With `O=c1c2cc(Br)cc(Br)c2nc(-c2ccc(Cl)cc2)n1/N=C\c1ccccc1F`, the growth is 72.2%.
As for `CCN(CC)c1cc(C)c(Cc2c(OC)ccc3ccccc23)cc1C`, the growth was 98.1%.
With `CCN(C(=O)CCl)C(C)(C)C(SSSC(c1ccc(Cl)cc1)C(C)(C)N(CC)C(=O)CCl)c1ccc(Cl)cc1` (centres undefined) the figure was 85.6%; with `O=C(Nc1ccc(Br)cc1)c1ccc(Cl)c(Cl)c1`, 9.99% (active).
The same measure for `COc1ccc2nc(C)cc(Sc3nc4ccccc4s3)c2c1`: 50.5%; for `C[C@@H]1N=C(c2ccc3ccccc3c2)Nc2nc3ccccn3c2C1=O`: 30.3%.
The same measure for `CC(C)[C@@H]1C=C2CC[C@H]3[C@](C)(CN)CCC[C@]3(C)[C@H]2CC1`: 37.8%; for `O=C(Nc1ccc(-n2ccc3c(NC(=O)c4ccccc4)nccc32)cc1)c1ccc(N2CCOCC2)c(C(F)(F)F)c1`: 22.7%.
With `COc1ccc(CNc2c3ccccc3nc3ccccc23)cc1F`, the growth was 32.8%.
Take `Cc1cc(O)ccc1Sc1ccccc1[N+](=O)[O-]`: the growth was 91.1%.
As to `O=C(C(=O)N1CCCC1)c1cn(CCCn2cc(C(=O)C(=O)N3CCCC3)c3cc(Br)ccc32)c2ccc(Br)cc12`, the growth is 86.2%.
Take `COc1cc(/C=N/NC(=O)Cn2c(-c3ccc(C)o3)nc3ccccc32)ccc1OCc1ccccc1`: the growth is 85.1%.
`CCOCCNc1ccc(S(=O)(=O)c2ccc(N)cc2)cc1N`: the growth was 99.3%.
As for `CC(C)(C)c1ccc(OC(=O)Nc2ccccc2)cc1`, the growth is 104%.
On to `CCOC(=O)c1cc(C(=O)OCC)c(C)nc1C`, for which the growth was 111%.
Turning to `Cc1ccc(OC2=C(C#N)C(=N)N3C(=NN2)Sc2c(C)ccc(C)c23)cc1`, the growth is 106%.
With `COc1cccc(NC(=O)OC(C)C)c1`, the growth was 103%.
For `CCCCCCCCCCCC1=NC(C)(C)CN1C(C)C`, the growth was 25.3%.
With `O=C(Nc1ccccc1)c1cc2ccccc2s1` the figure was 29.8%.
For `CC(C)(C)[Si](C)(C)OC1[C@@H](CNC(N)=O)O[C@@H](n2cnc3c(NC(=O)Nc4ccccc4)ncnc32)[C@H]1O[Si](C)(C)C(C)(C)C` (some centres undefined), the growth was 48.9%.
For the compound `O/N=C/c1ccncc1`, the growth was 105%.
As to `COc1ccc2nc3ccccc3c(NCc3ccc(C)cc3)c2c1`, the growth is 37.3%.
For the compound `C=C(C)[C@@H]1CC[C@]2(C(=O)NC(COC(=O)C(Cl)Cl)(COC(=O)C(Cl)Cl)COC(=O)C(Cl)Cl)CC[C@]3(C)[C@H](CC[C@@H]4[C@@]5(C)CC[C@H](OC(C)=O)C(C)(C)[C@@H]5CC[C@]43C)[C@@H]12`, the growth is 36.8%.
With `C#Cc1cccc(Nc2nc3cc([N+](=O)[O-])ccc3nc2Nc2ccc(O)cc2)c1` the figure was -36.3% (active); with `N#CCCn1cnc2c(N)ncnc21`, 106%.
With `O=C(CCl)N1c2ccccc2Oc2ccc3ccccc3c21` the figure was 17.3%; with `CC(C)c1ccc(-c2cnc3nonc3n2)cc1`, 31.2%.
